PubChem BioAssay (NCI)
Several values for one entry are separate records, joined by “and”; a condition that tells them apart may be missing. Identical values can stand only once. The panel holds about 83,000 compounds, 20% with a hit somewhere; the sample as a whole holds those more often.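 48-hour exposure, single concentration, 96-well plates; percent growth endpoint where 0 means no net growth. Active: below 10.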 Values without a mark were called inactive. Activity calls are given as the source filed them.

Test system: MDA-MB-468 breast
Test: NCI-60 one-dose screen, 48 h (100 = growth as untreated, 0 = no growth, -100 = all killed)
Details: 10 µM unless noted

Row | SMILES | growth
1 | COc1ccc2cc(-c3ccc(C(=O)NN)c(C)n3)ccc2c1 | 106%
2 | C[C@@H]1C(=O)N(C[C@H](Cc2ccccc2)N(Cc2ccccc2)Cc2ccccc2)[C@]1(Cc1ccccc1)C(=O)OC(C)(C)C | 10.7%
3 | Cc1ccc2c(n1)C(=O)C(Br)=C(CC(C)C)C2=O | 91.1%
4 | CC1(c2ccccc2O)NN=C(/N=C/c2cccc([N+](=O)[O-])c2)N1C(Cc1c[nH]c2ccccc12)C(=O)O (stereo not given) | 103%
5 | CC/C=C\C[C@H]1C/C=C2/C(=O)C=C[C@H]2C/C=C\CCCC(=O)O1 | 31.7%
6 | COc1cc2ncnc(Nc3ccc(S(=O)(=O)Nc4cc(C)on4)cc3)c2cc1OCCCN1CCOCC1 | 103%
7 | Cc1cc2c(cc1C)[n+](Cc1ccc3ccccc3c1)cn2Cc1ccc2ccccc2c1 | -76.4% (active)
8 | O=c1oc2ccc(Br)cc2c(=O)n1-c1ccc(F)cc1F | -2.96% (active)
9 | O=C1CCCN1c1cccc2cccnc12 | 98.8%
10 | Brc1ccc2[nH]cc(-c3nc(-c4c[nH]c5ncccc45)cs3)c2c1 | 43.6%
11 | COCC(N)=O | 101%
12 | Cc1ccc(C2=NN(c3ccc(S(C)(=O)=O)cc3)C(=O)CC2)cc1 | 23.9%
13 | COc1ccc(C2=CN3CC=CC3CC2=O)cc1 (stereo not given) | 95.3%
14 | Cc1ccc2c(c1)ncn2-c1ncnc2c1CC(C)c1ccccc1N2C (stereo not given) | 38%
15 | COc1ccc(-c2nc(SCCC(C)C)nc(N/N=C(/C)c3ccc(N)cc3)c2C#N)cc1 | 103%
16 | C=CCN(/C=C/CN(CC=C)CC=C)CC=C | 99.3%
17 | CSc1nc(N)c(N)c(N)n1 | 114%
18 | CCCc1c(OC(=O)c2ccccc2)nc2[nH]c(=O)sc2c1C | 84.4%
19 | COc1ccc(-c2cc(-c3ccc(N4CCOCC4)cc3)n3c(n2)nc2ccccc23)cc1OC | 93.7%
20 | CCC(C)(C)c1ccc(OCCCCCCN2CCN(c3ccc(C)c(Cl)c3)CC2)cc1 | 47.1%
21 | O=S(=O)(Nc1ccccc1)c1ccc(C2CC3(Cl)C(Cl)=C(Cl)C2(Cl)C3(Cl)Cl)cc1 (stereo not given) | 62.2%
22 | C[C@@H](Nc1c(C#N)cnc2ccc(-c3cnc(Cl)c(NS(C)(=O)=O)c3)cc12)c1ccccc1 | -36% (active)
23 | O=C(Nc1ccc(OS(=O)(=O)c2ccc(F)cc2)cc1)c1ccc(Cl)cc1 | 98%

Row | SMILES | growth
24 | COc1ccc(N(C)c2nc(Cl)nc3cnn(C)c23)cc1 | 26.9%
25 | COc1ccc2c(c1)OC1=C(C(=O)OC1)C2c1cc(OC)c(OC)c(OC)c1 (stereo not given) | -5.94% (active)
26 | Fc1ccc2c(c1)c(-c1nc(-c3c[nH]c4ncccc34)cs1)cn2CCCN1CCCCC1 | 76.6%
27 | COc1ccc(-c2cc(-c3nnc(SC/C(=N\O)c4ccccc4)n3-c3ccccc3)c3ccccc3n2)cc1 | 107%
28 | O=C1OCC2=C1C(c1cccc(Br)c1)c1cc3c(cc1N2CCO)OCCO3 (stereo not given) | 24.7%
29 | CN1CCN(C(=O)OCc2nc3c(N4CCOCC4)nc(Cl)nc3n2C)CC1 | -69.4% (active)
30 | O=[N+]([O-])c1ccc(Oc2nc(Nc3ccc(O[C@H]4CO[C@H]5[C@@H]4OC[C@@H]5O)c(Cl)c3)ncc2F)c(Cl)c1 | 15.8%
31 | CCCC(=O)NC(c1cccnc1)c1cc(C)c2cccnc2c1O (stereo not given) | 19.8%
32 | O=[N+]([O-])c1ccc(O)cc1Br | 106%
33 | CCN(CCCNC(=O)Cc1cc(=O)oc2cc(N(C)C)ccc12)CCNc1ccnc2cc(Cl)ccc12 | 52%
34 | Nc1cc(F)ccc1[N+](=O)[O-] | 100%
35 | Cc1ccc(S(=O)(=O)Nc2cc(Sc3ccccc3)c(O)c3ccccc23)cc1 | -53.9% (active)
36 | CC1(C(N)=O)CCC(C(=O)O)C1(C)C (stereo not given) | 99.2%
37 | CC(O)(CC(=O)CC(=O)c1ccccc1)c1ccccc1 (stereo not given) | 94.9% and 101%
38 | COc1ccc(/C(=N\N=C(N)N)c2ccc(Cl)cc2)cc1OC | 52.8%
39 | CCN1C(=O)N(CC)C2C1NN=C1SC(c3ccccc3)=CC(=O)N12 (stereo not given) | 5.17% (active)
40 | O=C(CNS(=O)(=O)Cc1ccccc1)NNc1ccccc1 | 79.4%
41 | CCCCCCCCCCCCCCCCCCOc1ccccc1N | 101%
42 | CCCN(CCC)CN(CCC)CCC | 106%
43 | NCCNC(=O)c1cccc(COc2ccccc2NC(=O)c2cc(Br)c(Br)[nH]2)c1 | 85.1%
44 | O=C(O)CCCc1ccccc1 | 109%
45 | O=C1[C@H]2Cc3c([nH]c4ccccc34)[C@@H](c3ccc(Br)cc3)N2C(=O)CN1C1CCN(CC2CCCCC2)CC1 | -84.6% (active)
